Screening results: PubChem, National Center for Advancing Translational Sciences (NCATS)
RXFP1 antagonist: qHTS Assay for Antagonists of the Relaxin Receptor RXFP1; activity change, negative = inhibition, % at 57.5 µM; Relaxin receptor 1 (Homo sapiens), Q9HBX9; 350,000 tested, 0.59% active; HEK293-RXFP1, relaxin-stimulated cAMP HTRF, 30 min; hits give low values; AID 1259400, 2018;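 active = activity change of -60% or lower, but not beyond a set lower limit; inconclusive = change between -60% and -40%, or beyond the set limit; inactive = change above -40%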; also: % is scaled to controls: 0 for no effect and ±100 for the full control effect
RXFP1 ag: qHTS Assay for Agonists of the Relaxin Receptor RXFP1; Potency, µM (top dose mostly 57.5 µM), inactives show top-dose activation, hits mostly activators; 370,000 tested, 0.3% active; HEK293T-RXFP1 cAMP TR-FRET, 30 min; response scale: percent of porcine relaxin response, buffer zero; Relaxin receptor 1 (Homo sapiens), Q9HBX9; active = well fitted activation curve with a large enough effect; inconclusive = small, poorly fitted or top-dose-only effect; also: potency is read from the fitted curve at half-maximal effect; % is scaled to controls: 0 for no effect and ±100 for the full control effect; nearly all actives have a fitted effect of over 60% in size
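HEK293T cells stably expressing RXFP1 were pretreated with the PDE4 inhibitor Ro 20174, exposed to compounds for 30 min at 37C, lysed, and cAMP was read by TR-FRET. Data normalized to buffer (basal) and 29 nM porcine relaxin (100%).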
TRPV1 PAM: HTS Assay for Compounds that Act as Potentiators of the Vanilloid Receptor 1; 320,000 tested, 0.02% active; potentiation, % at 8.33 µM; AID 540277, 2011; TRPV1-expressing cells, Fluo-8 calcium influx, capsaicin EC20 potentiation; in the data active = potentiation above about 80%; inconclusive = between about 30% and that limit; also: 0% is about no effect
Target sequence (Q8NER1 whole entry, looked up): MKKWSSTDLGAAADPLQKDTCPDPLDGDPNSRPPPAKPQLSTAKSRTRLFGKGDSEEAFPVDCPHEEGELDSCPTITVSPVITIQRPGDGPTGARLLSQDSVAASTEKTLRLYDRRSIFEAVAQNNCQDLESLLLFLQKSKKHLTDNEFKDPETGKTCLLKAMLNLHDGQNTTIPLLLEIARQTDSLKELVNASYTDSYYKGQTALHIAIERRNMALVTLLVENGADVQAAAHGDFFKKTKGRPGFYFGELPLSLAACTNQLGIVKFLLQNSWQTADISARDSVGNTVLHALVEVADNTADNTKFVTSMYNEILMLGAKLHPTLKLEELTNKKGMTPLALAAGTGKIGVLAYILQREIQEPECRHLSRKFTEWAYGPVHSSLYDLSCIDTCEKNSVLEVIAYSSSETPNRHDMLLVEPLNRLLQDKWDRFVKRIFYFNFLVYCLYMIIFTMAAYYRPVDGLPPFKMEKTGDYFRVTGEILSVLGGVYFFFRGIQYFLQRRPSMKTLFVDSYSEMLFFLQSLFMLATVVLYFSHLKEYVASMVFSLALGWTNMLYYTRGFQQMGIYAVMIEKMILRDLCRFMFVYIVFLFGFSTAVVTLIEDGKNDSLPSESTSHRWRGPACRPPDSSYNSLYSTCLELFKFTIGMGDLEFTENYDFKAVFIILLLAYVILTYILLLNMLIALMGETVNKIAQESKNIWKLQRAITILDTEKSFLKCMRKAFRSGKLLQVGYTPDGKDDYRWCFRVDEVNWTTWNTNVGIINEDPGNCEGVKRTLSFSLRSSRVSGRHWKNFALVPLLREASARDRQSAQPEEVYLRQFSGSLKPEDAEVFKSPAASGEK
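Cells expressing TRPV1 were dye-loaded with Fluo-8 and read kinetically: 10 s baseline, 3 min after compound (agonist portion), then 2 min after EC20 capsaicin (allosteric enhancer portion). Calcium-bound dye fluorescence at 480/520 nm.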
TRPV1 ag: HTS Assay for Compounds that Act as Agonists of the Vanilloid Receptor 1. Transient receptor potential cation channel subfamily V member 1 (Homo sapiens), Q8NER1. TRPV1-expressing cells, Fluo-8 calcium influx, agonist mode. activation, % at 8.33 µM. 320,000 tested, 0.19% active. AID 540275, 2011; in the data active = activation above about 80%; inconclusive = between about 30% and that limit; also: 0% is about no effect
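TRPV1-expressing cells were cultured overnight at 35.5C and loaded with Fluo-8 calcium dye for 40 to 90 min at room temperature. After a 10 s baseline, compound was added and calcium influx was read kinetically for 3 min (ex 480/em 520 nm).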
gsp ag: qHTS for Agonist of gsp, the Etiologic Mutation Responsible for Fibrous Dysplasia/McCune-Albright Syndrome: qHTS; AID 624287, 2012; Potency, µM (series often up to 76.9 µM), without a hit: at the top dose activation (cAMP increase), hits mostly activators; 340,000 tested, 0.13% active; gsp mutant cells, cAMP HTRF, 30 min; active = well fitted activation curve with a large enough effect; inconclusive = small, poorly fitted or top-dose-only effect, or another doubt; inactive = no such curve, though single readings can be large or run the other way; cell line not stated here;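 also: phosphodiesterase inhibitor Ro 20-1724 added with compounds to block cAMP breakdown; potency is read from the fitted curve at half-maximal effect; nearly all actives have a fitted effect of over 60% in size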
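Cells in DMEM/10% FBS with G418 were pretreated with compounds in DMSO plus […] (300 uM stock) for 30 min at 37C. cAMP was measured by HTRF (cAMP-d2 plus anti-cAMP antibody-K) after 30 min at room temperature.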
gsp antag: qHTS for Antagonists of gsp, the Etiologic Mutation Responsible for Fibrous Dysplasia/McCune-Albright Syndrome: qHTS; Potency, µM (titrated, usually from 76.9 µM), for inactives: top-dose activity change, negative = inhibition, usual class: inhibitors; 340,000 tested, 0.4% active; gsp-mutant cells, cAMP HTRF, 30 min; calls by dose curve; cell line not stated here;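 also: intracellular cAMP measured with PDE inhibitor Ro 20-1724 present during compound exposure; potency is read from the fitted curve at half-maximal effect; % is scaled to controls: 0 for no effect and ±100 for the full control effect; nearly all actives have a fitted effect of over 65% in size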
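Cells, 2000/well, grown 16–24 h in DMEM 10% FBS with 0.5 mg/ml G418, then compounds plus […] (300 uM addition stock), 30 min at 37C. cAMP read by HTRF (cAMP-d2 and anti-cAMP antibody-K in lysis buffer) after 30 min RT.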
The depositor's hits bear a star; ? = inconclusive; · = no result given; [ ] = remark or other dose. The list is not random: actives were taken first. Their share in the collection is about 1.1%.

SMILES	RXFP1 antagonist	RXFP1 ag	TRPV1 PAM	TRPV1 ag	gsp ag	gsp antag
CCN(CC)S(=O)(=O)c1ccc(NC(=O)CCN2C(=O)C3CC=CCC3C2=O)cc1 (stereo not given)	-5	2%	-30	15	-56%	7%
COC(=O)CCCCCn1c(-c2ccccc2)cn2c3c(=O)n(C)c(=O)n(C)c3nc12	·	11%	·	·	·	·
O=S(=O)(Nc1cccc(-c2ccc(N3CCCCCC3)nn2)c1)c1ccccc1Cl	-21	0%	10	-3	?	28µM*
O=C(c1ccccc1)N1CCN(c2cc(Cl)nc3cc(-c4cccc(Cl)c4)nn23)CC1	2	·	·	·	-146%	·
Cc1cc(CNC(=S)Nc2ccc(Br)cc2Cl)nn1C	2	2%	-22	94*	-35%	-12%
O=C(c1cc([N+](=O)[O-])ccc1Cl)N1c2ccccc2Sc2ccccc21	-24	2%	1	-4	10%[15.4 µM]	?
Cc1ccc(-n2nc(CO)c(C(=O)NCCCCc3ccccc3)n2)cc1	-4	-1%	·	·	·	·
O=C1CN(C(=O)COc2ccc(Cl)cc2)C(c2ccc(F)cc2)c2cc(Cl)ccc2N1 (stereo not given)	-25	0%	·	·	·	·
CSCc1ccc(C(=O)N2CCCC(Nc3ccc4c(c3)OCCO4)C2)o1 (stereo not given)	-19	0%	-6	91*	?	-9%
CC(OC(=O)CCN=C1NS(=O)(=O)c2ccccc21)C(=O)Nc1ccc(N(C)C)cc1 (stereo not given)	·	-1%	2	-4	-27%	7.1µM*
O=C(CCN1C(=O)/C(=C/c2ccccc2)SC1=S)NNC(=O)c1ccncc1	-1	-2%	6	-2	-31%	40µM*
COc1cc(NS(=O)(=O)c2ccc(NC(=O)c3cccs3)cc2)nc(OC)n1	0	0%	18	-3	19%[15.4 µM]	22µM*
CC(C)Oc1ccc(CNC(=O)Cn2nc(N3CCN(c4ccccc4)CC3)ccc2=O)cc1	-15	-1%	·	·	·	·
CCOc1ccc(/C=N/NC(=O)c2ccc(O)cc2)cc1CN1CC2CC(C1)c1cccc(=O)n1C2 (stereo not given)	·	2%	-7	6	·	40µM*
Cc1cccc(C(=O)Nc2nnc(-c3ccc(C(C)(C)C)cc3)s2)c1	4	7%	4	-1	?	22%
COC(=O)N[C@H](C(=O)N[C@@H](Cc1ccccc1)[C@@H](O)CN(Cc1ccc(-c2ccccn2)cc1)NC(=O)[C@@H](NC(=O)OC)C(C)(C)C)C(C)(C)C	17	·	·	·	·	·
CN(c1ccc(O)cc1)c1nc(O)c(C2=c3ccccc3=NC2=O)s1	-13	·	·	·	7%	14µM*
Oc1ccccc1C1C=C(c2ccc3c(c2)OCO3)NC(c2cccc(F)c2)N1 (stereo not given)	·	·	-13	14	·	·
CSc1nnc(NC(=O)c2nc(S(=O)(=O)Cc3ccccc3)ncc2Cl)s1	-63*	0%	12	-3	-10%[15.4 µM]	32µM*
O=C(CCn1c(=S)[nH]c2cc3c(cc2c1=O)OCO3)NCc1cccc(Cl)c1	?	?	23	10	?	22%
O=C(Nc1cccc(Br)c1)c1ccc(Cl)c(S(=O)(=O)N2CCOCC2)c1	-29	0%	24	0	-12%	40µM*
CCOC(=O)C(=CNc1cc(Cl)c(-c2ccco2)c(Cl)c1)C(=O)OCC	-3	-1%	-3	2	-20%	-23%
CCCc1ccc2oc(C(=O)NCCN3CCCC(O)C3)c(C)c2c1 (stereo not given)	-11	0%	-17	?	6%	-13%
CCCC(=O)N1c2nc(-c3ccco3)nn2C2(CCCCC2)[C@@H]2CCCC[C@@H]21	-66*	0%	·	·	·	·
CCOC(=O)c1oc2ccc(S(=O)(=O)n3nc(-c4ccccc4)cc3N)cc2c1C	·	0%	14	-1	-34%	7.9µM*
SMILES	RXFP1 antagonist	RXFP1 ag	TRPV1 PAM	TRPV1 ag	gsp ag	gsp antag
CCC(=O)Nc1c(-c2ccccc2Cl)c(=O)c2ccccc2n1CC	-9	0%	-2	-3	16µM*	8%
CSCC[C@H](N)C(=O)N1CCC(C(=O)N[C@H](C)C(=O)NC(C)c2ccccc2)CC1 (stereo not given in full)	·	2%	1	1	·	10%
O=C(Nc1ccc(F)c(Cl)c1)Nc1csc2ccccc12	-40	0%	-25	24	8%[15.4 µM]	35µM*
NC(=O)c1ccsc1NC(=O)COC(=O)Cc1cccc2ccccc12	-10	0%	-16	?	32%	35µM*
CC(=O)N1c2nc(-c3ccco3)nn2C2(CCCCC2)[C@@H]2CCCC[C@@H]21	-26	1%	·	·	·	·
Cc1cc(NC(=O)C(C)SCC(=O)Nc2cc(Cl)ccc2N2CCN(C)CC2)no1 (stereo not given)	-16	1%	4	0	1%[15.4 µM]	0%
COC(=O)c1sc(N2C(=O)C(O)=C(C(=O)c3ccc(C)o3)C2c2ccco2)nc1C (stereo not given)	-6	-6%	-2	8	26%[15.4 µM]	-11%
CCC1C(=NO)C(CC)C(c2ccccc2)NC1c1ccccc1 (stereo not given)	-74*	-1%	-6	?	2%[15.4 µM]	?
COc1ccc(C(=O)N2CCN(C(=O)COc3ccccc3)CC2)cc1OC	·	3%	·	·	·	·
COc1cc(C(=O)N(CCN(C)C)CC2CCCN(Cc3ccccc3F)C2)ccc1C (stereo not given)	-11	-1%	?	-6	-7%	17%
COc1ccc(NC(=O)C2(c3ccc(NC(=O)c4ccc(C)cc4)cc3)CCCC2)cc1	-4	4%	-6	1	1%	3%
Cc1ccc([N+](=O)[O-])c(C(=O)N/N=C/c2cccs2)c1	4	2%	20	83*	?	-9%
O=C(/C=C/C(Cl)(Cl)Cl)Nc1ccc(Cl)cc1	-73*	·	·	·	?	-6%
CN(C/C=C/c1ccccc1)Cc1cccc2ccccc12	-69*	0%	15	-1	·	-13%
